Source: article PMC5540273 (PLoS ONE, 2017)

How the values were obtained:
Conditions in all cases: concentration: 1 μM, replicates: in singlicate; n = 1
DCAMKL2 = test system: T1, DCAMKL2
T1 construct: gene DCLK2

DCAMKL3 = test system: T2, DCAMKL3
T2 construct: gene DCLK3

DDR1 = test system: DDR1
DDR2 = test system: DDR2
DLK = test system: T3, DLK
T3 construct: gene MAP3K12

DMPK2 = test system: T4, DMPK2
T4 construct: gene CDC42BPG

DMPK = test system: DMPK
DRAK1 = test system: T5, DRAK1
T5 construct: gene STK17A

DRAK2 = test system: T6, DRAK2
T6 construct: gene STK17B

DYRK1A = test system: DYRK1A
DYRK1B = test system: DYRK1B
DYRK2 = test system: DYRK2
EGFR = test system: EGFR
EIF2AK1 = test system: EIF2AK1
EPHA1 = test system: EPHA1
EPHA2 = test system: EPHA2
EPHA3 = test system: EPHA3
EPHA4 = test system: EPHA4
EPHA5 = test system: EPHA5
EPHA6 = test system: EPHA6
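Further: KINOMEscan kinase panel screen.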

| Structure (SMILES) | %Inh (DCAMKL2) [%] | %Inh (DCAMKL3) [%] | %Inh (DDR1) [%] | %Inh (DDR2) [%] | %Inh (DLK) [%] | %Inh (DMPK2) [%] | %Inh (DMPK) [%] | %Inh (DRAK1) [%] | %Inh (DRAK2) [%] | %Inh (DYRK1A) [%] | %Inh (DYRK1B) [%] | %Inh (DYRK2) [%] | %Inh (EGFR) [%] | %Inh (EIF2AK1) [%] | %Inh (EPHA1) [%] | %Inh (EPHA2) [%] | %Inh (EPHA3) [%] | %Inh (EPHA4) [%] | %Inh (EPHA5) [%] | %Inh (EPHA6) [%] |
| --- | --- | --- | --- | --- | --- | --- | --- | --- | --- | --- | --- | --- | --- | --- | --- | --- | --- | --- | --- | --- |
| O=C(Nc1cccc(-c2nn3ccccc3c2-c2ccnc(Nc3cccc(F)c3)n2)c1)c1c(F)ccc(F)c1Cl [GSK357952] | 7 | 1 | 100 | 82 | 3 | 19 | 0 | 3 | 0 | 6 | 0 | 11 | 100 | 39 | 5 | 0 | 0 | 25 | 0 | 15 |
| Cc1ccc(C(=O)N2CC[C@@H](O)C2)cc1-n1c(C)cc(OCc2ccc(F)cc2F)c(Br)c1=O | 0 | 0 | 99 | 94.6 | 0 | 0 | 0 | 0 | 0 | 0 | 0 | 0 | 0 | 0 | 78 | 76 | 42 | 0 | 0 | 0 |
| COC(=O)Nc1nc2cc(Oc3ccc(NC(=O)Nc4cc(C(F)(F)F)ccc4F)cn3)ccc2[nH]1.Cl.Cl [GW681170] | 15 | 3 | 100 | 97.1 | 35 | 0 | 0 | 16 | 0 | 0 | 12 | 0 | 12 | 5 | 64 | 92.3 | 47 | 81 | 43 | 91 |
| CNC(=O)c1ccccc1Nc1nc(Nc2ccc(N3CCOCC3)cc2)ncc1Cl.Cl [GSK1576028] | 31 | 81 | 95.1 | 73 | 95 | 25 | 81 | 95.1 | 60 | 94.4 | 100 | 99.1 | 98.8 | 0 | 90.8 | 53 | 76 | 29 | 0 | 65 |
| CC(=O)Nc1nc2cnc(Nc3cc(NC(=O)c4cccc(C5(C#N)CC5)c4Cl)ccc3C)nc2s1 | 0 | 0 | 100 | 99.4 | 0 | 0 | 0 | 0 | 10 | 0 | 67 | 8 | 0 | 0 | 70 | 79 | 50 | 59 | 3 | 56 |
| COc1cc2c(cc1OCCN1CCNCC1)ncc1c3ccc(C#N)cc3[nH]c21 | 3 | 4 | 0 | 1 | 85 | 0 | 5 | 99.5 | 99.6 | 93.1 | 63 | 73 | 26 | 0 | 3 | 3 | 0 | 1 | 2 | 0 |
| Cc1cccc(Nc2nc(N[C@H]3CCNC3)ncc2C(N)=O)c1.Cl [GSK2197149] | 30 | 0 | 0 | 0 | 35 | 4 | 0 | 53 | 22 | 24 | 12 | 32 | 50 | 22 | 0 | 0 | 45 | 8 | 0 | 7 |
| Fc1ccc(-c2ncn(C3CCNCC3)c2-c2ccnc(Oc3ccc(-c4ccccc4)cc3)n2)cc1 [SB-245391] | 3 | 18 | 2 | 10 | 7 | 86 | 5 | 0 | 15 | 0 | 25 | 36 | 3 | 12 | 19 | 0 | 0 | 19 | 9 | 17 |
| FC(F)(F)c1ccc(/C=C/c2cncnc2Nc2ccc3[nH]c(Cc4ccccc4)nc3c2)cc1 [GW709199] | 7 | 21 | 0 | 36 | 0 | 0 | 0 | 0 | 7 | 0 | 31 | 0 | 46 | 0 | 10 | 12 | 0 | 0 | 0 | 0 |
| CN1CCN(CCCNc2nccc(-c3c(-c4ccc(F)cc4)nn4cc(C(F)(F)F)ccc34)n2)CC1 [GW621581] | 0 | 25 | 100 | 81 | 16 | 0 | 0 | 33 | 0 | 5 | 0 | 4 | 23 | 0 | 42 | 0 | 0 | 1 | 0 | 8 |
